Active and inactive are the calls of the source.
Assays:
[1] = tested on: Plasmodium falciparum Sir2 (PF13_0152, Sir2A); assay: pfSir2 binders on small-molecule microarrays, primary screen, biochemical, small-molecule microarray, 635 nm fluorescence (AID 1098); settings: small-molecule microarray binding, fluorescence 635 nm; higher = more signal;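 also: score merges spot fluorescence intensity with its signal-to-noise ratio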
[2] = small-molecule microarray binders of probe aDKK1, primary screen, biochemical, biotinylated probe, 635/667 nm fluorescence (AID 1099); settings: higher = more signal;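 also: score merges 667nm spot fluorescence with signal to noise across triplicate slides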
[3] = small-molecule microarray binders of probe aCHRDL2, primary screen, biochemical, biotinylated probe, 635/667 nm fluorescence (AID 1100); settings: higher = more signal
[4] = splicing luciferase reporter signal modulators, primary screen, spliceosome inhibition project, cell-based, HEK293, splice +/- reporter (AID 1101); settings: luminescence, 24 h, higher = more signal, called active from +8 up or from −8 down;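 also: HEK293 cells carrying a splicing-competent luciferase reporter gene; test concentration not given here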
[5] = molecular target: Fibroblast growth factor 10 (Homo sapiens) (UniProt O15520); assay: FGF10 binders on small-molecule microarrays, primary screen, biochemical, small-molecule microarray, 635 nm fluorescence (AID 1102); settings: FGF10 binding, fluorescence 635 nm, higher = more signal
Chain of Fibroblast growth factor 10 (Homo sapiens) (O15520 whole entry, looked up): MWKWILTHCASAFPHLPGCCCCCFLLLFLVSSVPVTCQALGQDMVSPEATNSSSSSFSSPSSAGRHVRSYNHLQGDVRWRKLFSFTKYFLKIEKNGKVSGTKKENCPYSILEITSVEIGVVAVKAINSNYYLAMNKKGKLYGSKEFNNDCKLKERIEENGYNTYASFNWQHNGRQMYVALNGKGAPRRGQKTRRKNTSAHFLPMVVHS

[6] = tested on: glycogen synthase kinase-3 (GSK3A per assay name; protocol says GSK3B); assay: GSK3 binders on small-molecule microarrays, primary screen, biochemical, small-molecule microarray, 635 nm fluorescence, GSK3A (AID 1103); settings: small-molecule microarray binding, fluorescence 635 nm; higher = more signal; also: the record names both GSK3A and GSK3B
[7] = molecular target: Epidermal growth factor receptor (Homo sapiens) (UniProt P00533); assay: EGFR binders on small-molecule microarrays, primary screen, biochemical, small-molecule microarray, 635 nm fluorescence (AID 1104); settings: EGFR binding, higher = more signal;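 also: score merges 667 nm emission intensity with spot signal to noise over triplicate slides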
Chain of Epidermal growth factor receptor (Homo sapiens) (P00533 whole entry, looked up): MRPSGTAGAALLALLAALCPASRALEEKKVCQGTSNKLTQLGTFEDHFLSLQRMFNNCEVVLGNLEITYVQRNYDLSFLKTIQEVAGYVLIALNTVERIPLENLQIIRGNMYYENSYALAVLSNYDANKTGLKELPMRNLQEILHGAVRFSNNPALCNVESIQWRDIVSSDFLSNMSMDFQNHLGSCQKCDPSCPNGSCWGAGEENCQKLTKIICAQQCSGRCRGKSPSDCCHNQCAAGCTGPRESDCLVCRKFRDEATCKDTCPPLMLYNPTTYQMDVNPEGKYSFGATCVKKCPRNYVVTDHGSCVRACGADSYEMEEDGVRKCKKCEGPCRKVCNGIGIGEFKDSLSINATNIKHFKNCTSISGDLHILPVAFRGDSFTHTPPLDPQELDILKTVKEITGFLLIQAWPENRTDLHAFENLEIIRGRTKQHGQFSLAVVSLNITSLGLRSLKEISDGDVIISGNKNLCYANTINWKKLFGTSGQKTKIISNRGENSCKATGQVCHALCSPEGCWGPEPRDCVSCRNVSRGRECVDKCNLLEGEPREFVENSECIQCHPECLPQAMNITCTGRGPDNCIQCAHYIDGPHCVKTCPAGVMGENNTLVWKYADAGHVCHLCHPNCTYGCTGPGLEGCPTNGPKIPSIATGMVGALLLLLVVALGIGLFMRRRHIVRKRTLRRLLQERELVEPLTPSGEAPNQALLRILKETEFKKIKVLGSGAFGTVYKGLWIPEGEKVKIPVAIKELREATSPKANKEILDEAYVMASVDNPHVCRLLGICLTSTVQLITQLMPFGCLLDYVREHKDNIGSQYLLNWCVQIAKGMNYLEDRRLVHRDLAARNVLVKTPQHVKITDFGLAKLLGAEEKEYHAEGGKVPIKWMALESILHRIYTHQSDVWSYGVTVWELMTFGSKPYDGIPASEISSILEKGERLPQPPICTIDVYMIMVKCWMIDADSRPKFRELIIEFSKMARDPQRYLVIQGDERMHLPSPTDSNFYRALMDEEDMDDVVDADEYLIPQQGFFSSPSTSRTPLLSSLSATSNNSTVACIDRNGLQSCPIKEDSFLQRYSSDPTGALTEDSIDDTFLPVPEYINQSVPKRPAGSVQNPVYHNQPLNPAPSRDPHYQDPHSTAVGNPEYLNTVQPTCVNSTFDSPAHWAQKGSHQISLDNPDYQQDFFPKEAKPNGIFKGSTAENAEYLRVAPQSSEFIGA

[8] = molecular target: Follistatin-related protein 3 (Homo sapiens) (UniProt O95633); assay: FSTL3 binders on small-molecule microarrays, primary screen, biochemical, small-molecule microarray, 635 nm fluorescence (AID 1105); settings: FSTL3 binding, higher = more signal;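 also: score merges emission near 667 nm and signal to noise per printed spot across three slides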
Chain of Follistatin-related protein 3 (Homo sapiens) (O95633 whole entry, looked up): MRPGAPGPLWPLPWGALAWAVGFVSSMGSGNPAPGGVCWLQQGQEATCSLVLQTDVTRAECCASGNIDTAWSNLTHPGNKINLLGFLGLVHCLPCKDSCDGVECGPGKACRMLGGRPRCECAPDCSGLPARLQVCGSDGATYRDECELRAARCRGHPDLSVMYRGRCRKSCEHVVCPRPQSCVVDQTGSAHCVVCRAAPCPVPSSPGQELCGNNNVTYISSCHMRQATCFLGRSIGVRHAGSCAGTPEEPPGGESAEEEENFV

[9] = molecular target: Dickkopf-related protein 1 (Homo sapiens) (UniProt O94907); assay: DKK1 binders on small-molecule microarrays, primary screen, biochemical, small-molecule microarray, 635 nm fluorescence scan (AID 1106); settings: DKK1 binding, higher = more signal;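 also: score merges emission near 667 nm with signal to noise over three replicate slides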
Chain of Dickkopf-related protein 1 (Homo sapiens) (O94907 whole entry, looked up): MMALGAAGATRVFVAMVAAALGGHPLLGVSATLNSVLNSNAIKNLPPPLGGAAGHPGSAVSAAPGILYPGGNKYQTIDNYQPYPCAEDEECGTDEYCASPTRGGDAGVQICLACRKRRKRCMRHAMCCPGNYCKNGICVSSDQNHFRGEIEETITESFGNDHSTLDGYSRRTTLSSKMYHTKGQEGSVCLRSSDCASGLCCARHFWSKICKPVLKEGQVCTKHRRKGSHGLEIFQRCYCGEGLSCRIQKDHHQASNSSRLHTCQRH

[10] = tested on: Inhibin beta A chain (activin A); assay: INHBA (activin A) binders on microarrays, primary screen, biochemical, small-molecule microarray, 635 nm fluorescence scan (AID 1107); settings: small-molecule microarray binding, higher = more signal;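 also: mouse activin A protein probed at 4.33 µg/mL on printed slides; score merges bound-protein fluorescence near 667 nm with spot signal-to-noise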
[11] = tested on: Human papillomavirus type 1a protein E7 (residues 44-93); assay: HPV1a E7 fragment binders on microarrays, primary screen, biochemical, small-molecule microarray, residues 44-93, 635 nm fluorescence (AID 1108); settings: small-molecule microarray binding, fluorescence 635 nm; higher = more signal;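 also: E7 fragment applied at 1 µg/mL in TBST for 1 h at 4 C; score combines spot fluorescence with its signal to noise ratio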
[12] = modulators of HCV replicon luciferase signal, primary screen, HCV replication inhibitor project, Huh7 cells, luciferase reporter (AID 1109); settings: 48 h, higher = more signal;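 also: huh7 hepatoma cells harbouring a luciferase neomycin HCV replicon reporter; luciferase luminescence as measure of HCV replicon replication; test concentration not given here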
[13] = molecular target: Left-right determination factor 2 (Homo sapiens) (UniProt O00292); assay: LEFTY2 binders on small-molecule microarrays, primary screen, biochemical, small-molecule microarray, 635 nm fluorescence scan (AID 1110); settings: LEFTY2 binding, higher = more signal
Chain of Left-right determination factor 2 (Homo sapiens) (O00292 whole entry, looked up): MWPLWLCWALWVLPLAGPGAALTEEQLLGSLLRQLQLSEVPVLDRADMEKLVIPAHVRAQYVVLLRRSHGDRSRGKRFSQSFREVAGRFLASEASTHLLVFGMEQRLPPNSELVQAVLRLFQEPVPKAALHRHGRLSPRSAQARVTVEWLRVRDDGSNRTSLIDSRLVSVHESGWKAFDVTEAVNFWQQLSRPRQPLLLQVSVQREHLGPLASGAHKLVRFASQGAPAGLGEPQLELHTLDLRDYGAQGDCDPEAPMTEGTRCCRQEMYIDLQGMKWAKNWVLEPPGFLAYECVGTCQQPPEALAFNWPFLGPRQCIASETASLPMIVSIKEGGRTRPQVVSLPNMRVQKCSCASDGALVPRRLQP

[14] = molecular target: Calmodulin-1 (Homo sapiens) (UniProt P0DP23); assay: CALM1 binders on microarrays, EGTA buffer, profiling panel, biochemical, small-molecule microarray, Cy5-labelled CALM1 (AID 1111); settings: Cy5-CALM1 binding fluorescence, higher = more signal;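 also: labelled calmodulin applied in Tris saline Tween buffer holding calcium plus EGTA and DTT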
[15] = molecular target: Calmodulin-1 (Homo sapiens) (UniProt P0DP23); assay: calcium-bound CALM1 binders on microarrays, profiling panel, artefact control for SMM control-protein annotation, biochemical, small-molecule microarray, Cy5-labelled CALM1, plus calcium (AID 1112); settings: Cy5-CALM1 binding fluorescence, higher = more signal;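 also: score merges spot fluorescence with signal to noise from triplicate slides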
[16] = small-molecule microarray binders of probe aWnt5a, primary screen, biochemical, biotinylated probe, 635/667 nm fluorescence (AID 1113); settings: higher = more signal;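 also: score merges 667 nm fluorescence intensity with signal-to-noise per printed feature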
[17] = small-molecule microarray binders of probe aShh, primary screen, biochemical, biotinylated probe, 635/667 nm fluorescence (AID 1114); settings: higher = more signal;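 also: probe is biotin-labelled aShh protein from a stem cell growth factor screen; measures binding of labelled protein to compounds printed on the slide; score merges feature fluorescence at 667 nm with signal-to-noise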
[18] = small-molecule microarray binders of probe aNog, primary screen, biochemical, biotinylated probe, 635/667 nm fluorescence (AID 1115); settings: higher = more signal;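 also: probe is biotinylated aNog protein used at 0.15 µg/mL for 1 h at 4 C; z-score combines 667 nm fluorescence of each spot with its signal to noise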
[19] = molecular target: Torsin-1A-interacting protein 1 (Homo sapiens) (UniProt Q5JTV8); assay: LAP1 binders from COS7 cell lysate, primary screen, small-molecule microarray, 635/667 nm fluorescence (AID 1116); settings: COS7-hLAP1 lysate binding, 635 nm fluorescence, higher = more signal
Chain of Torsin-1A-interacting protein 1 (Homo sapiens) (Q5JTV8 whole entry, looked up): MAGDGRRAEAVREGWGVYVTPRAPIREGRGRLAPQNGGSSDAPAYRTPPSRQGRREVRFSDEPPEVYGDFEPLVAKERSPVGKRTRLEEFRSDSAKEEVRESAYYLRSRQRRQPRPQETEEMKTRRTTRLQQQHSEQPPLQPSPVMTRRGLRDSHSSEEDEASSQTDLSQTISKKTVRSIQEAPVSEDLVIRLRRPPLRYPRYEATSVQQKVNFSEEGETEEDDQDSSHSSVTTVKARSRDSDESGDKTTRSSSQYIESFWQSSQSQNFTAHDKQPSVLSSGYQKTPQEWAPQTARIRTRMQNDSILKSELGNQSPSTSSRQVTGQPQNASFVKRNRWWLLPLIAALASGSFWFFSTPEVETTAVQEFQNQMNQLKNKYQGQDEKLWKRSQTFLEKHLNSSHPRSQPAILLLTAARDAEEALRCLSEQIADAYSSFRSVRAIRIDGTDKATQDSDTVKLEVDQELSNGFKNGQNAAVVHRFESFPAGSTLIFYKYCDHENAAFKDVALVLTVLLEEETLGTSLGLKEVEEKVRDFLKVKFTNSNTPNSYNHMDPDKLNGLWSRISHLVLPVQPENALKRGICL

[20] = molecular target: Alpha-bungarotoxin (Bungarus multicinctus) (UniProt P60615); assay: alpha-bungarotoxin binders on microarray, profiling panel, artefact control for SMM control protein annotation, biochemical, small-molecule microarray, Alexa647 label, 635/667 nm fluorescence (AID 1117); settings: alpha-BTX-A647 binding fluorescence, higher = more signal
Chain of Alpha-bungarotoxin (Bungarus multicinctus) (P60615 whole entry, looked up): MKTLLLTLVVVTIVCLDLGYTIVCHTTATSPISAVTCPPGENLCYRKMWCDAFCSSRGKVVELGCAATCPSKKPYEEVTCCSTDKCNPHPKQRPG

| Compound | composite z-score [1] | composite z-score [2] | composite z-score [3] | z-score [4] | composite z-score [5] | composite z-score [6] | composite z-score [7] | composite z-score [8] | composite z-score [9] | composite z-score [10] | composite z-score [11] | z-score [12] | composite z-score [13] | composite z-score [14] | composite z-score [15] | composite z-score [16] | composite z-score [17] | composite z-score [18] | composite z-score [19] | composite z-score [20] |
| --- | --- | --- | --- | --- | --- | --- | --- | --- | --- | --- | --- | --- | --- | --- | --- | --- | --- | --- | --- | --- |
| [N-]=[N+]=NCc1ccccc1C[C@@]1(C(=O)O)N=C(c2ccc(OCCCO)cc2)O[C@@H]1c1ccccc1 | 1.31 | 0.884 | 1.24 | -0.618 (inactive) | -0.0995 | -0.374 | -0.906 | -0.879 | -1.09 | 0.738 | 0.566 | -0.616 | -0.404 | 2.13 | 1.36 | -0.0799 | 0.0469 | 0.767 | 1.75 | 1.09 |
| C=CCN1C(=O)[C@@]2(O[C@@H](CCO)[C@H]([Si](C)(C)c3ccc(OC)cc3)[C@H]2C)c2cc(N(C=O)c3ccccc3)ccc21 | 0.592 | 0.235 | 0.453 | -3.43 (inactive) | 0.341 | -0.0443 | -0.131 | 0.131 | 0.0733 | 1.01 | 0.192 | -5.12 | 0.0105 | 0.905 | 1.06 | -0.0643 | -0.138 | 0.238 | 0.473 | 0.37 |
| COc1ccc(C(=O)Nc2cccc(CN3C(=O)[C@@]4(O[C@@H](CCO)[C@H]([Si](C)(C)c5ccc(OC)cc5)[C@H]4C)c4ccccc43)c2)cc1 | 0.775 | 0.481 | 0.666 | 1.92 (inactive) | 0.0414 | 0.2 | -0.121 | 0.131 | 0.19 | 1.49 | 0.721 | -5.15 | -0.0057 | 1.08 | 1.03 | -0.0721 | -0.0146 | 0.0043 | 0.0777 | 0.689 |
| CC(C)CCC[C@@H](C)[C@H]1CC[C@@]2(C)C3=C(CC[C@]12C)[C@@]1(C)CC[C@H](OC(=O)CCl)C(C)(C)C1CC3 (stereo not given in full) | 0.346 | -0.0827 | -0.49 | 0.0767 (inactive) | 0.471 | 0.684 | 0.372 | 0.675 | 0.604 | 0.0773 | 0.637 | -0.143 | 0.448 | -0.0581 | -0.552 | 0.0115 | -0.424 | 0.0983 | 0.247 | 0.587 |
| CC(C)[Si](C#C[Si](C(C)C)(C(C)C)C(C)C)(O[C@H](C)c1cn([C@H](C)c2ccccc2)nn1)C(C)C | 0.366 | 0.106 | 0.351 | -1.8 (inactive) | 0.597 | 0.339 | 0.292 | 0.806 | 0.538 | -0.269 | 0.946 | 0.0537 | 0.188 | 0.242 | -0.479 | -0.131 | -0.138 | 0.444 | 0.245 | 0.833 |
| O=C(O)[C@H]1C[C@H]2C(=O)N[C@@H](Cc3ccccc3)C(=O)N2[C@H]1c1ccc(O)cc1 | 1.56 | 0.844 | 0.913 | -0.282 (inactive) | -0.349 | 0.661 | -0.502 | -0.192 | -0.0944 | 0.945 | -0.067 | -0.262 | -0.307 | -0.195 | 0.504 | -0.0678 | -0.0783 | 0.586 | 0.777 | 0.824 |
| C=C(CCCC)/C(=C/C[C@@H](OC(=O)c1ccncc1)c1ccc(OCCO)cc1)c1cnc2ccccc2c1 | 0.711 | 0.358 | 0.686 | -1.18 (inactive) | 1.24 | 0.633 | 1.15 | 1.53 | 1.68 | 1.8 | 0.602 | -1.3 | 0.737 | 0.0142 | -0.184 | -0.096 | 0.164 | 0.168 | -0.0621 | 3.3 |
| COCCOC(=O)N1C(=O)[C@@]2(c3cc(C#CCNC(N)=O)ccc31)[C@H](C(=O)NC[C@H](O)c1ccccc1)[C@H]1C(=O)O[C@H](c3ccccc3)[C@H](c3ccccc3)N1[C@@H]2c1ccc(O)cc1 | 1.54 | 0.347 | 0.925 | 0.012 (inactive) | 0.477 | 0.0604 | -0.0057 | 0.683 | -0.347 | 0.7 | 0.515 | -0.249 | 0.0741 | 1.01 | 0.571 | -0.0203 | -0.152 | -0.122 | 0.138 | 1.04 |
| CC(CO)N1C(=O)[C@@H]2C3C(=O)OCCC/C=C\[C@H]3OC23C=CCN(Cc2ccccc2)C(=O)[C@@H]13 (stereo not given in full) | 0.608 | -0.206 | 0.0202 | -0.992 (inactive) | -0.559 | -0.236 | -0.794 | -0.639 | -0.386 | 1.21 | -0.412 | -0.159 | -0.784 | -0.182 | -0.292 | -0.176 | -0.0769 | -0.036 | -0.307 | -1.53 |
| O=C(N1CCCCC1)[C@@]1(Cc2ccccc2)N=C(c2ccc(OCCCO)cc2)O[C@H]1c1ccccc1 | 1.43 | 1.26 | 1.31 | -1.96 (inactive) | 0.942 | 0.258 | -0.32 | 0.606 | 0.0474 | 0.766 | 0.73 | -2.94 | -0.458 | 2.45 | 1.09 | 0.801 | 0.106 | 1.9 | 2.95 | 3.12 |

Source: PubChem BioAssay
